We go through four compounds from PubChem BioAssay (NCATS).

The structures appear in SMILES notation. Results filed as inconclusive are left out. Active and inactive are the calls of the source. Calls follow the shape of the dose curve; as a rule, active = well fitted curve in the direction sought with a large enough effect; inconclusive = small, poorly fitted or top-dose-only effect, or another doubt; inactive = no such curve, though single readings can be large; an effect the other way counts as inactive or inconclusive.

A short description of the first assay: qHTS assay for measurement of the activity of small molecule inhibitors on Zika virus induced Caspase-3 activity in human iPSC derived neural progenitor cells (hNPCs) (AID 1224857). Also: % of control where 0% means no effect; nearly all actives have a fitted effect of over 65% in size. The settings on record: hNPCs ZIKV-induced caspase-3/7, Caspase-Glo luminescence, 6 h; series mostly up to 45.7 µM; activity change, negative = inhibition: at the top concentration. In a few lines: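 Quantitative HTS format: human iPSC neural progenitors, 1 h compound pretreatment, ZIKV 2 FFU/cell for 6 h at 37 C. Percent inhibition derived from luminescent caspase-3/7 signal between uninfected and infected controls.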
For the compound `NCC(CC(=O)O)c1ccc(Cl)cc1` (stereo unspecified), the Potency result is “inactive”.

Take `COc1ccc(C(CN(C)C)C2(O)CCCCC2)cc1` (stereo unspecified): the Potency result is “inactive”.

Take `C[C@]12C/C(=C/O)C(=O)C[C@@H]1CC[C@@H]1[C@@H]2CC[C@@]2(C)[C@H]1CC[C@]2(C)O`: the “activity change, negative = inhibition” value is -9.89% (inactive).

For the compound `CN(C)[C@@H]1C(=O)C(C(N)=O)=C(O)[C@@]2(O)C(=O)C3=C(O)c4c(O)cccc4[C@@](C)(O)[C@H]3C[C@@H]12`, the Potency entry is “inactive”.

A further assay in a line: qHTS assay for measurement of the activity of small molecule inhibitors on Zika virus induced Caspase-3 activity in human astrocytoma cells (AID 1224859).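 Also: plate controls were ZIKV-infected untreated cells for no effect and uninfected cells for full effect.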 Particulars: SNB-19 ZIKV-induced caspase-3/7, luminescence, 6 h; series mostly up to 45.7 µM; activity change, negative = inhibition: at the top concentration. Put shortly: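 Readout is luminescence from Caspase-Glo 3/7 added after a 6 h ZIKV infection (2 FFU/cell) of compound-pretreated (1 h) SNB-19 cells; data expressed as % inhibition versus uninfected and infected wells.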
Regarding `NCC(CC(=O)O)c1ccc(Cl)cc1` (stereo unspecified), the compound was called inactive.

As to `COc1ccc(C(CN(C)C)C2(O)CCCCC2)cc1` (stereo unspecified), the compound was classed as inactive.

As for `C[C@]12C/C(=C/O)C(=O)C[C@@H]1CC[C@@H]1[C@@H]2CC[C@@]2(C)[C@H]1CC[C@]2(C)O`, the “activity change, negative = inhibition” value is 41.1% (inactive).

As for `CN(C)[C@@H]1C(=O)C(C(N)=O)=C(O)[C@@]2(O)C(=O)C3=C(O)c4c(O)cccc4[C@@](C)(O)[C@H]3C[C@@H]12`, the call was inactive.

A short description of another assay: qHTS assay to identify small molecule inhibitors of chordoma cells - UCH-1 (AID 1259355). Also: % is scaled to controls: 0 for no effect and ±100 for the full control effect; nearly all actives have a fitted effect of over 55% in size. Particulars: UCH-1 chordoma viability, CellTiter-Glo, 48 h, combination; series mostly up to 46.1 µM; activity, negative = inhibition: at the top concentration. Put shortly:
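800 cells/well, overnight attach; compounds pinned at 15 concs, then auranofin/camptothecin/doxorubicin/rubitecan/topotecan combo added; 48hr 37 C, 5% CO2; CellTiter-Glo, 30min RT, luminescence.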
`NCC(CC(=O)O)c1ccc(Cl)cc1` (stereo unspecified): the “activity, negative = inhibition” value is -3.81% (inactive).

For the compound `COc1ccc(C(CN(C)C)C2(O)CCCCC2)cc1` (stereo unspecified), the “activity, negative = inhibition” value was -22.5% (inactive).

`C[C@]12C/C(=C/O)C(=O)C[C@@H]1CC[C@@H]1[C@@H]2CC[C@@]2(C)[C@H]1CC[C@]2(C)O`: the “activity, negative = inhibition” value is -26.8% (inactive).

As for `CN(C)[C@@H]1C(=O)C(C(N)=O)=C(O)[C@@]2(O)C(=O)C3=C(O)c4c(O)cccc4[C@@](C)(O)[C@H]3C[C@@H]12`, the “activity, negative = inhibition” value is -13.1% [at 20.6 µM] (inactive).

Another assay is described as follows: qHTS assay to identify small molecule inhibitors of chordoma cells - UCH-2 (AID 1259356). Also: % is scaled to controls: 0 for no effect and ±100 for the full control effect. Particulars: UCH-2 chordoma viability, CellTiter-Glo ATP luminescence, 48 h; series mostly up to 46.1 µM; activity change, negative = inhibition: at the top concentration.
In the case of `NCC(CC(=O)O)c1ccc(Cl)cc1` (stereo unspecified), the “activity change, negative = inhibition” value was 8.92% (inactive).

`COc1ccc(C(CN(C)C)C2(O)CCCCC2)cc1` (stereo unspecified): the “activity change, negative = inhibition” value is -0.227% (inactive).

For `C[C@]12C/C(=C/O)C(=O)C[C@@H]1CC[C@@H]1[C@@H]2CC[C@@]2(C)[C@H]1CC[C@]2(C)O`, the “activity change, negative = inhibition” value was 4.06% (inactive).

As for `CN(C)[C@@H]1C(=O)C(C(N)=O)=C(O)[C@@]2(O)C(=O)C3=C(O)c4c(O)cccc4[C@@](C)(O)[C@H]3C[C@@H]12`, the “activity change, negative = inhibition” value was 15% [at 20.6 µM] (inactive).
